Measured values reported in PubChem BioAssay (NCI).
The panel holds about 83,000 compounds, 20% with a hit somewhere; the sample as a whole holds those more often.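 Note: values are percent growth. 100 is the growth of untreated cells, values between 100 and 0 indicate rising inhibition; between -100 and 0 indicates cell death.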 Unmarked numbers belong to inactive results. The source made the active and inactive calls.

tested on: A549/ATCC NSCLC; test: NCI-60 one-dose screen, 48 h (100 = growth as untreated, 0 = no growth, -100 = all killed); settings: 10 µM unless noted
Method: Growth inhibition of the A549/ATCC human Non-Small Cell Lung tumor cell line is measured as a screen for anti-cancer activity. Cells are grown in 96 well plates and exposed to the test compound for 48 hours. Compounds are tested at a single concentration, which is 10^-5 M for most compounds. The reported endpoint is percent growth (GI% or GIPRCNT), where numbers from 0 - 100% represent growth inhibition, and numbers from -100% - 0 represent cell death. For example, a value of 40 represents 60% growth inhibition. A value of 0 means no net growth occurred over the course of the experiment. A value of -40 indicates 40% of cells at the beginning of the experiment died by the end of the experiment. A value of -100 means all cells are dead at the end of the experiment.
NCI-60 Human Tumor Cell Lines Screen was performed using the standard one-dose NCI protocol, which is described in more detail at https://dtp.cancer.gov/discovery_development/nci-60/default.htm.
Compounds with GIPRCNT values below 10 were considered active. Activity score was based on GIPRCNT using the following formula: […]
Score is 0 for GIPRCNT values of 100 or above, 50 for GIPRCNT values of 0, and 100 for GIPRCNT values of -100.

| SMILES | growth |
| --- | --- |
| CNC(=O)c1cccc(Cn2nc(C)c(NC(=O)c3ccc(COc4ccc(C(F)(F)F)cc4C)cc3)c2C)n1 | 39.1% |
| Cc1c(C)c([N+](=O)[O-])c(C)c([N+](=O)[O-])c1C | 98.2% |
| Cc1nc2sccn2c1-c1nc2sccn2c1/C=C1/C(=O)Nc2ccccc21 | 39.5% |
| NS(=O)(=O)c1ccc(CCN2C(=O)c3cc(Cl)c(Cl)cc3C2=O)cc1 | 105% |
| COc1cc(/C=C\c2cc(OC)c(OC)c(OC)c2)cc(NC(=O)/C=C/c2cc(OC)c(OC)c(OC)c2)c1OC | 60.8% |
| CCOC(=O)Nc1ccc(-c2ccc3c(c2)NC(=O)/C3=C\c2ccc[nH]2)cc1 | 103% |
| COc1cc2nc(-c3ccc(C(F)(F)F)cc3)cc(OCCCN3CCOCC3)c2cc1OC | 29% |
| O=S(=O)(NCCNc1nccc(-c2c(-c3cccc(F)c3)nc3sccn23)n1)c1ccc(Br)cc1 | 34.1% |
| CCN1Cc2nc3sc(C)c(C)c3c(=O)n2C=C1C | 86.8% |
| COc1cc2c(c(OC)c1OC)CCC(c1cccc(NC(=O)c3cccc(Br)c3)c1)O2 (stereo not given) | 81.2% |
| CN1[C@@H]2CC[C@H]1/C(=C\c1ccccc1)C(=O)/C2=C/c1ccccc1 | 45.3% |
| CCOc1cccc(-c2nc(N)nc(Nc3ccccc3SSc3ccccc3Nc3nc(N)nc(-c4cccc(OCC)c4)n3)n2)c1 | -10.8% (active) |
| S=c1cc(S)c2cc(Br)ccc2[nH]1 | 89.5% |
| COc1cc(NCCCCCNC(C)(C)C)c2ncccc2c1 | 88.1% |
| CN1CCN(CCNc2nccc(-c3c(-c4cccc(O)c4)nc4sccn34)n2)S1(=O)=O | 88% |
| CCN(CC)c1ccc(/C=N/NC(=O)CSc2nc3ccccc3c(=O)n2CCc2ccc(S(N)(=O)=O)cc2)c(O)c1 | 25.4% |
| Nc1n[nH]c2cccc(C#Cc3cccc(C(=O)Nc4cc(CN5CCOCC5)cc(C(F)(F)F)c4)c3)c12 | 42.4% |
| COc1ccc(CC(C)=C(c2ccc(OCCN3CCCCCC3)cc2)c2ccc(OCCN3CCCCCC3)cc2)cc1 | -86% (active) |
| Cc1cc2nc3c4cc([N+](=O)[O-])ccc4n(CCN(C)C)c3nc2cc1C | -45.8% (active) |
| CC(=O)Oc1ccc(/C=N/NC(N)=S)nc1 | 98.2% |

| SMILES | growth |
| --- | --- |
| N#Cc1c(NC(=O)NCc2ccccc2)sc2c1CCCC2 | 28.5% |
| COc1ccc(/C=C2\COc3ccc(-c4ccccc4)cc3C2=O)c(OC)c1 | 90.9% |
| CCCCCCOc1ccc(/C=N/Nc2cc(C)nc3ccc(Cl)cc23)cc1 | -43.1% (active) |
| CC(Sc1nc2ccccc2c(=O)n1CCc1ccc(S(N)(=O)=O)cc1)C(=O)Nc1ccc(Cl)cc1 (stereo not given) | 69.6% |
| COc1cc2c(c(O)c1Cl)C(=O)c1c(O)cc(C[C@H](C)O)cc1[C@H]2[C@H]1c2cc(C[C@H](C)O)cc(O)c2C(=O)c2c1cc(OC)c(Cl)c2O | 12.5% |
| COc1ccc(/C=N/NC(=O)c2cnn3c2NC(c2ccccc2)C3)cc1OC (stereo not given) | 54.2% |
| O=C1Nc2cc(-c3ccc(NC(=O)c4ccccc4)cc3)ccc2/C1=C/c1ccc[nH]1 | 103% |
| O=C(Cn1c[n+](CC(=O)c2ccc(-c3ccccc3)cc2)c2ccccc21)Nc1cccc2cccnc12 | 59.9% |
| COc1ccc(C(C)=O)c(OC)c1 | 105% |
| O=C(Nc1ccccc1)Nc1ccc2cc3ccc(NC(=O)Nc4ccccc4)cc3nc2c1 | 101% |
| CCOC(=O)CSc1nc2ccccc2c(=O)n1Cc1ccc(S(N)(=O)=O)cc1 | 98% |
| C=C1C(=O)O[C@H]2[C@H]1CC/C(CNC(=O)c1cccc3ccccc13)=C\CC[C@@]1(C)O[C@@H]21 | 76.9% |
| CCN(CC)c1ccc(C(=O)c2ccccc2)cc1 | 89.4% |
| COc1cc2oc(-c3cccc(C(=O)Nc4ccccc4)c3)cc(=O)c2c(O)c1OC | 60.3% |
| CC1(C)c2[nH]c3ccccc3c2C[C@]2(C)[C@H]3C(=O)C=C4[C@@H]5C[C@@](C)(C(N)=O)CC[C@]5(C)CC[C@@]4(C)[C@]3(C)CC[C@@H]12 | 65.8% |
| COc1ccc(-c2nc(S(=O)(=O)c3ccccc3)c(S(=O)CC(=O)N3CCC(C)CC3)o2)cc1 (stereo not given) | 77.4% |
| C=C1C(=O)O[C@H]2[C@H]1CC/C(CNC(=O)/C=C/c1ccccc1)=C\CC[C@@]1(C)O[C@@H]21 | 46.8% |
| COc1ccc(/C=C/c2nc(Nc3cccc(NC(C)=O)c3)c3ccccc3n2)cc1 | 55.4% |
| N#CC1C(C#N)C(C(=O)c2ccc(Br)cc2)N2c3ccccc3C=CC12 (stereo not given) | 65.8% |
| Cn1ccnc1C(=O)/C=C/c1ccc(CC(=O)Nc2ccc(Cl)cc2)cc1 | 6% (active) |
